The values that follow come from PubChem BioAssay (Tox21).

Assay [1] can be described thus: qHTS assay to identify small molecule agonists of the constitutive androstane receptor (CAR) signaling pathway - cell viability counter screen (AID 1224836). Also: nearly all actives have a fitted effect of over 45% in size. Summed up:
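23 h treatment, 37 C, 5% CO2. Cell line: HepG2 stably expressing hCAR with a CYP2B6-2.2kb construct. Co-treatment: PK11195, 0.75 uM final. Read-out: CellTiter-Fluor fluorescence intensity.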

Assay [2] is described as follows: qHTS assay to identify small molecule antagonists of the constitutive androstane receptor (CAR) signaling pathway - cell viability counter screen (AID 1224837). Also: nearly all actives have a fitted effect of over 45% in size. Summed up:
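Multiplexed cytotoxicity read-out for the CAR antagonist screen: double-stable HepG2-CYP2B6-hCAR cells co-treated with 50 nM CITCO (final) and compound over 15 concentrations, incubated 23 hr, then assessed by CellTiter-Fluor fluorescence.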

For assay [3], the target named is Nuclear receptor subfamily 1 group I member 3 (Homo sapiens) (UniProt Q14994). In words: qHTS assay to identify small molecule antagonists of the constitutive androstane receptor (CAR) signaling pathway (AID 1224838). Also: nearly all actives have a fitted effect of over 40% in size. The gist of the method:
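Compounds were titrated across 15 concentrations onto HepG2 cells double-stably expressing hCAR and a CYP2B6-2.2kb reporter, together with 50 nM CITCO (final). After 24 h at 37 C, luciferase activity was measured by luminescence.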

For assay [4] the target is unchanged. As to the kind of experiment: qHTS assay to identify small molecule agonists of the constitutive androstane receptor (CAR) signaling pathway (AID 1224839).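 Also: HepG2 cells stably carrying human CAR and a CYP2B6 luciferase reporter; nearly all actives have a fitted effect of over 15% in size.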 Summed up:
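Compounds tested at 15 concentrations on HepG2 cells stably harbouring hCAR and CYP2B6-2.2kb reporter constructs, co-treated with PK11195 (0.75 uM final), 24 h at 37 C; luminescent reporter signal quantified.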

The nature of assay [5]: qHTS assay to identify small molecule antagonists of the estrogen related receptor signaling pathway with the pleiotropic PPARgamma coactivator (PGC) from Tox21 10K library - cell viability counter screen (AID 1224840; active = well fitted cell-killing curve with a large enough effect in the repeat runs, not every such curve was filed as active; also: nearly all actives have a fitted effect of over 40% in size). The gist of the method: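 Step one, plate 2,000 PGC/ERR cells per well; step two, incubate 6 h at 37 C/5% CO2; step three, pin-transfer compounds; step four, incubate 17.5 h; step five, add CellTiter-Fluor and read fluorescence after 30 min.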

The nature of assay [6]: qHTS assay to identify small molecule antagonists of the estrogen related receptor signaling pathway with the pleiotropic PPARgamma coactivator (PGC) from Tox21 10K library (AID 1224841; call rule not given here; also: actives are mostly falling curves and most rising ones were filed inactive; nearly all actives have a fitted effect of over 50% in size; also: potency is read from the fitted curve at half-maximal effect). The gist of the method: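 Antagonism in this quantitative HTS is taken from loss of luciferase signal in PGC/ERR cells. Cells (2,000/well) are treated with compounds in DMSO after a 6 h settling period and read by One-Glo luminescence after 18 h.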

Assay [7] is described as follows: qHTS assay to identify small molecule agonists of the estrogen related receptor signaling pathway with the pleiotropic PPARgamma coactivator (PGC) from Tox21 10K library (AID 1224842). Also: nearly all actives have a fitted effect of over 15% in size. Summed up:
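PGC/ERR reporter cells (NTP line) were seeded 2,000 per well, rested 6 h at 37 C/5% CO2, then pin-dosed with compounds in DMSO for 18 h at 37 C; luciferase read by One-Glo luminescence after 30 min at room temperature.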

The target in assay [8] is Thyrotropin receptor (Homo sapiens) (UniProt P16473). In words: qHTS assay to identify small molecule agonists of the thyroid stimulating hormone receptor (TSHR) signaling pathway (AID 1224843; calls by dose curve; also: nearly all actives have a fitted effect of over 45% in size). Summed up: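 TSHR-expressing HEK293 cells (800 per well) were exposed to compounds for 30 min at room temperature. cAMP was then detected by HTRF competition with cAMP-d2 and anti-cAMP cryptate, read after 1 h at room temperature. Fifteen concentrations, triplicate.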

Assay [9] can be described thus: qHTS assay to identify small molecule agonists of the hypoxia (HIF-1) signaling pathway - cell viability counter screen (AID 1224844; calls by dose curve; also: nearly all actives have a fitted effect of over 50% in size). Summed up:
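Tox21 10K compounds were added to HRE-bla ME-180 cells (0.5% dialyzed FBS) and incubated 17 hrs at 37C; ATP-based CellTiter-Glo luminescence then reported cell viability in the same wells.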

Assay [10] can be described thus: qHTS assay to identify small molecule agonists of H2AX (AID 1224845; active = well fitted activation curve with a large enough effect in the signal ratio in the repeat runs, not every such curve was filed as active; the % refers to the signal ratio). The gist of the method: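 Wild-type CHO-K1 cells plated overnight, then exposed 3 hr at 37C to compounds at 15 concentrations (0.76% DMSO). Lysed, then HTRF anti-pH2AX(S139)-cryptate/anti-H2AX-d2 detection after 24 hr at room temperature; emissions 665 and 620 nm.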
Assay [11] in a line: qHTS assay to identify small molecule agonists of the hypoxia (HIF-1) signaling pathway (AID 1224846; active = well fitted activation curve with a large enough effect in the signal ratio in the repeat runs, not every such curve was filed as active; the % refers to the signal ratio). The gist of the method: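 Steps: seed ME-180 HRE-bla cells (2,000/well, 0.5% dialyzed FBS); incubate 5 hrs at 37C; pin-transfer compounds or DMSO; incubate 17 hrs; add LiveBLAzer B/G substrate CCF4-AM; measure reporter activation by FRET.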
Assay [12] is described as follows: qHTS assay to identify small molecule agonists of H2AX - cell viability counter screen (AID 1224847; calls by dose curve; also: top concentration of the series differs between compounds; nearly all actives have a fitted effect of over 30% in size). The gist of the method:
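Compounds tested at 15 concentrations were incubated 3 hr at 37C with wild-type CHO-K1 cells; cellular ATP-based luminescence (CellTiter-Glo) indicated viability.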

A short description of assay [13]: qHTS assay to identify small molecule antagonists of the estrogen related receptor (ERR) signaling pathway from Tox21 library (AID 1224848). Also: nearly all actives have a fitted effect of over 50% in size. Summed up:
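Cells: ERR line, 2,000/well; 6 h preincubation 37 C/5% CO2. Cpd in DMSO via pin tool; 18 h, 37 C. ONE-Glo, 30 min RT, luminescence.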

Assay [14] is described as follows: qHTS assay to identify small molecule agonists of the estrogen related receptor (ERR) signaling pathway from Tox21 library (AID 1224849; calls by dose curve; also: nearly all actives have a fitted effect of over 15% in size). As to conditions: ERR reporter cell line, ONE-Glo luciferase, 18 h; at 92.4 µM (top of the series) unless noted. The gist of the method: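 Agonist signal is luciferase luminescence from an ERR reporter cell line treated 18 h at 37 C with DMSO-dissolved compounds, read 30 min after ONE-Glo addition at room temperature.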

Assay [15] is described as follows: qHTS RealTime-Glo MT Cell Viability Assay in HEK293 cells - 32 hour (AID 1224868). Also: top concentration of the series differs between compounds; nearly all actives have a fitted effect of over 50% in size. Summed up: (§1)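 Reads taken at 0, 8, 16, 24, 32 and 40 h from the same wells. HEK293 cells (600/well) carried RealTime-Glo reagents from seeding, with compound added after a 5 h settle at 37 C.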
Assay [16] in a line: qHTS RealTime-Glo MT Cell Viability Assay in HepG2 cells - 40 hour (AID 1224870). Also: nearly all actives have a fitted effect of over 50% in size. The gist of the method:
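HepG2 cells mixed with RealTime-Glo MT reagents (NanoLuc plus cell-permeant prosubstrate) were seeded at 600 cells/well, incubated 5 h at 37 C/5% CO2, then pinned with compounds in DMSO; nonlytic luminescence tracked viability during 40 h treatment.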

A short description of assay [17]: A CellTox Green Cytotoxicity Assay to monitor cytotoxicity in HEK293 cells - 40 hour (AID 1224871). Also: nearly all actives have a fitted effect of over 45% in size. The gist of the method: (§2)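 Cytotoxicity was tracked continuously in HEK293 cells by a DNA-binding dye excluded from viable cells. Compounds were transferred in DMSO 5 h after seeding; fluorescence was recorded at intervals up to 40 h.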
Assay [18] can be described thus: qHTS RealTime-Glo MT Cell Viability Assay in HEK293 cells - 16 hour (AID 1224872). Summed up:
as §1

A short description of assay [19]: qHTS RealTime-Glo MT Cell Viability Assay in HepG2 cells - 24 hour (AID 1224867). Also: nearly all actives have a fitted effect of over 50% in size. Summed up: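 HepG2 suspension premixed with RealTime-Glo reagents is plated at 600 cells per well and left 5 h at 37 C/5% CO2. Compounds in DMSO then go in, and bioluminescence reflecting viable cell number is recorded over 40 h.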
A short description of assay [20]: A CellTox Green Cytotoxicity Assay to monitor cytotoxicity in HEK293 cells - 0 hour (AID 1224869). Also: nearly all actives have a fitted effect of over 50% in size. Summed up: as §2

Unmarked numbers belong to inactive results. Results filed as inconclusive are left out. Calls of active or inactive are those of the source. Unless noted, calls follow the shape of the dose curve; as a rule, active = well fitted curve in the direction sought with a large enough effect in the repeat runs; inconclusive = weak or mixed curves; inactive = no such curve, though single readings can be large; an effect the other way counts as inactive or inconclusive.
% is scaled to controls: 0 for no effect and ±100 for the full control effect.

Chain of Nuclear receptor subfamily 1 group I member 3 (Homo sapiens) (Q14994 whole entry, looked up): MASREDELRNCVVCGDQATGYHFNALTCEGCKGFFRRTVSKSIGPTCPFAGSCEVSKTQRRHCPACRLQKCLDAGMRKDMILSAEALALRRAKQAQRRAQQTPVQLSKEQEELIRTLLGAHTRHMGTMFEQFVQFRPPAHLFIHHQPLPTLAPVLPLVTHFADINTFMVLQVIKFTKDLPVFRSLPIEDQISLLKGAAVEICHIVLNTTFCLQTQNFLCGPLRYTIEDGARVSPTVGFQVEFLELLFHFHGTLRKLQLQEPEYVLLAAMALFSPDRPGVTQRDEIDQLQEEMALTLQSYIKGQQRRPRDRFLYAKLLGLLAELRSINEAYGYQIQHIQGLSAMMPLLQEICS
Chain of Thyrotropin receptor (Homo sapiens) (P16473 whole entry, looked up): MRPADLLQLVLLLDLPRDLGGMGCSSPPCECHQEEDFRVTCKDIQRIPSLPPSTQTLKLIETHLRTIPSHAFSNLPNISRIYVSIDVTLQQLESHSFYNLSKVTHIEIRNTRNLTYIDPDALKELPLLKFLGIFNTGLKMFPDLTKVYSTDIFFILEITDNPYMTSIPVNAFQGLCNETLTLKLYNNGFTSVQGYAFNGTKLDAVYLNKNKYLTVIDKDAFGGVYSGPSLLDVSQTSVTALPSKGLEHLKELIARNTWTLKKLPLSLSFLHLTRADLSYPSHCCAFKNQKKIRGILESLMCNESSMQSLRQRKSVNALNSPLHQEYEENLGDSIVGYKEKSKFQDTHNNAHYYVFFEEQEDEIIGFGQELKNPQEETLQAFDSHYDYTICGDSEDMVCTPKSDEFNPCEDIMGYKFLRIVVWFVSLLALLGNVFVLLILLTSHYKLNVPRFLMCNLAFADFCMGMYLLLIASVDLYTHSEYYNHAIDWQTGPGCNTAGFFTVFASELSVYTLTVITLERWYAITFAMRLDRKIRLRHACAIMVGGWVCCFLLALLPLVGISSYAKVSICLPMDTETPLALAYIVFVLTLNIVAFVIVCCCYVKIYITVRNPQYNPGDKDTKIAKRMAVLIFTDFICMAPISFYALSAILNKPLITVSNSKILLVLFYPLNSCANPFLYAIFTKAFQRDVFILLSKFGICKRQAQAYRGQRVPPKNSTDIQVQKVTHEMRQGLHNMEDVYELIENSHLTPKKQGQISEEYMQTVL

Take `CC(C)c1ccccc1N`: the Potency entry in assay [1], in [2], in assay [3], in assay [4], in [5] and in [6] was “inactive” each time. The Potency result in [7], in assay [8], in assay [9], in assay [10], in assay [12] and in assay [13] was “inactive” each time. The Potency entry in assay [15], in assay [16], in assay [17] and in assay [18] was “inactive” throughout. The compound was classed as inactive in [11]. In addition, the activity change, positive = activation in assay [14] was 3.39%.
`C=CC(=C)CC/C=C(\C)CCC=C(C)C`: the viability change, negative = cytotoxic in [1] was 4.77% [at 19 µM]; in [5] it was -0.28% [at 19 µM]. Further, the activity change, negative = cytotoxicity was -2.25% [at 19 µM] in assay [2]; 1.43% [at 15.8 µM] in assay [9]; 2.41% [at 31.6 µM] in assay [12]; 0.599% [at 15.8 µM] in [19]; -2.14% [at 15.8 µM] in [18]. Further, the activity, negative = inhibition was 8.18% [at 19 µM] in [3], 0% [at 19 µM] in assay [6] and -7.19% [at 19 µM] in assay [13]. In addition, the activation in assay [4] was 4.39% [at 19 µM]; in [7], 0% [at 19 µM]; in assay [8], -0.893% [at 19 µM]; in [11] it was -0.763% [at 15.8 µM]. For the same compound, the activation (H2AX phosphorylation) in [10] is -0.467% [at 31.6 µM]. In addition, the activity change, positive = activation in assay [14] is -3.55% [at 19 µM]. The activity change, negative = cytotoxic in [15] was -12.8% [at 15.8 µM]. Moreover, the cytotoxicity increase in [17] is 4.27% [at 15.8 µM].
On to `CCO[Si](C)(C)OCC`, for which the Potency result in assay [1], in assay [2], in assay [3], in [4], in assay [5] and in assay [7] was “inactive” in each case. Besides, the Potency entry in assay [8], in assay [9], in [10], in assay [12], in [13] and in assay [19] was “inactive” each time. Also, the Potency result in [15], in [20], in assay [16], in assay [17] and in [18] was “inactive” in each case. In [6], the Potency was 24.3 µM (active). Moreover, the compound was called inactive in [11]. Moreover, the activity change, positive = activation in [14] is -0.643%.
In the case of `CCNc1nc(NC(C)CC)nc(OC)n1` (centres undefined), the Potency entry in assay [1], in [2], in assay [3], in assay [4], in assay [5] and in assay [6] was “inactive” throughout. Besides, the Potency entry in assay [7], in assay [8], in assay [9], in [12], in assay [13] and in assay [19] was “inactive” throughout. Further, the Potency result in assay [15], in [16] and in [18] was “inactive” in each case. Besides, the result in assay [11] was inactive. Besides, the activity change, positive = activation in assay [14] was 10.4%.
Turning to `O=c1cccc[nH]1`, the Potency entry in [1], in [2], in [3], in assay [4], in assay [5] and in [6] was “inactive” in each case. The Potency result in assay [7], in assay [8], in assay [9], in assay [10], in assay [12] and in assay [13] was “inactive” in each case. In addition, the Potency result in assay [19], in [15], in assay [20], in assay [16], in [17] and in assay [18] was “inactive” in each case. The outcome in assay [11] was inactive. Also, the activity change, positive = activation in assay [14] is 0.143%.
As to `NC(=O)c1ccccc1N`, the Potency result in assay [1], in [2], in [3], in [4], in assay [5] and in assay [6] was “inactive” each time. The Potency result in [7], in assay [8], in [12], in assay [13], in assay [19] and in [20] was “inactive” in each case. Moreover, the Potency result in assay [16], in [17] and in assay [18] was “inactive” throughout. Also, the activity change, positive = activation in [14] was -2.02%.
As for `c1cc[nH]c1`, the Potency result in assay [1], in assay [2], in [3], in assay [4], in assay [5] and in assay [6] was “inactive” throughout. The Potency result in [7], in [8], in assay [9], in assay [10], in assay [12] and in assay [13] was “inactive” throughout. Besides, the Potency result in [19], in assay [15], in assay [20], in assay [16], in assay [17] and in [18] was “inactive” each time. The call in assay [11] was inactive. Also, in [14], the activity change, positive = activation was -5.69%.
